# How the values were obtained:
# Assay in all cases: PBM binding z-score (relative to random genomic background probes); higher = stronger binding; sequences stand for … in GC…GCGATTGACAGCGTAGAATGAAGG
# [1] = tested on: PPARg:RXRa DBDmut IVT, anti-RXR (DBD mutation: RXRa K156A/R161A, NR concentration 270 nM, RXRa partner concentration 90 nM)
# How it was run: (§1)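 Probes were double-stranded and carried 34-nt variable regions with direct-repeat seeds, single-nucleotide variants, half-site ablations and random human genomic background sequences, printed on custom Agilent 4×180K protein-binding microarrays. Arrays were incubated 1 h with ligand-free nuclear receptor dimers in PBS pH 7.4, 2% milk, 0.02% Triton X-100, 1 mM DTT, 0.2 mg/mL BSA and 0.4 mg/ml salmon testes DNA. Antibodies against each partner (one per run) detected binding, and scanned fluorescence was regression-normalized. Binding z-scores use the random background probes as reference.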
# [2] = tested on: PPARg:RXRa IVT, anti-PPARg (NR concentration 270 nM, RXRa partner concentration 90 nM)
# How it was run: as §1
# [3] = tested on: PPARg DBDmut:RXRa IVT, anti-PPARg (DBD mutation: PPARg1 K132A/R137A, NR concentration 270 nM, RXRa partner concentration 90 nM)
# How it was run: as §1
# [4] = tested on: PPARg DBDmut IVT, anti-PPARg (DBD mutation: PPARg1 K132A/R137A, NR concentration 270 nM)
# How it was run: as §1
# [5] = tested on: PPARg homodimer (NR concentration 180 nM)
# How it was run: as §1
# [6] = tested on: PXR:RXRa (NR concentration 270 nM, RXRa partner concentration 90 nM)
# How it was run: as §1
# [7] = tested on: PXR homodimer (NR concentration 270 nM)
# How it was run: as §1
# [8] = tested on: RARa:RXR (NR concentration 270 nM, RXRa partner concentration 90 nM)
# How it was run: as §1
# [9] = tested on: RARa homodimer (NR concentration 270 nM)
# How it was run: as §1
# [10] = tested on: RARb:RXRa (NR concentration 270 nM, RXRa partner concentration 90 nM)
# How it was run: as §1
# [11] = tested on: RARb homodimer (NR concentration 270 nM)
# How it was run: as §1
# [12] = tested on: RARg:RXRa (NR concentration 270 nM, RXRa partner concentration 90 nM)
# How it was run: as §1
# [13] = tested on: RARg homodimer (NR concentration 270 nM)
# How it was run: as §1
# [14] = tested on: RXRa DBDmut IVT, anti-RXR (DBD mutation: RXRa K156A/R161A, NR concentration 90 nM)
# How it was run: as §1
# [15] = tested on: RXRa homodimer (NR concentration 180 nM)
# How it was run: as §1
# [16] = tested on: THRa:RXRa (NR concentration 90 nM, RXRa partner concentration 90 nM)
# How it was run: as §1
# [17] = tested on: THRa homodimer (NR concentration 90 nM)
# How it was run: as §1
# [18] = tested on: VDR homodimer (NR concentration 270 nM)
# How it was run: as §1
Sequence,PBM binding z-score [1],PBM binding z-score [2],PBM binding z-score [3],PBM binding z-score [4],PBM binding z-score [5],PBM binding z-score [6],PBM binding z-score [7],PBM binding z-score [8],PBM binding z-score [9],PBM binding z-score [10],PBM binding z-score [11],PBM binding z-score [12],PBM binding z-score [13],PBM binding z-score [14],PBM binding z-score [15],PBM binding z-score [16],PBM binding z-score [17],PBM binding z-score [18]
CAAACTAGGTCAAAGGTCAAAGTGGAGCCAACCA,8.72,9.15,3.29,1.05,7.6,7.01,2.04,8.86,5.25,5.8,4.96,8.91,7.43,3.12,10.1,4.71,1.88,3.27
TCTTGTAGATCAGAGGTTAAGAAAGCCGAAGCCT,1.58,2.04,0.138,0.179,0.818,0.951,-0.359,1.48,-0.453,0.915,0.579,0.522,0.221,0.653,1.5,0.868,-0.337,0.103
CAAACTAGGTCAAGAGGTCTAAGTCCGCTTCCCG,7.99,8.45,1.43,2.57,1.86,1.66,-0.00755,2.65,0.497,4.1,3.42,4.23,4.4,1.73,2.76,2.82,1.1,1.23
TTACCAAGGTGAAAGGTCGATGATGCACGCCTTG,2.4,4.78,0.899,1.64,2.36,3.08,-0.143,4.99,0.188,2.98,2.3,3.83,2.15,-0.254,4.5,3.04,0.568,0.119
ATCTCTAGGTAACCAAGTCCAGTGAATGCCGAAC,3.27,2.54,0.49,1.58,0.614,0.0528,0.209,0.268,0.592,0.379,0.289,0.196,0.238,0.275,0.184,0.825,0.807,0.463
ATCTCTAGATAACAAGTTCAGTGAAAGAGAGGAC,-0.504,0.236,0.623,0.272,0.186,1.26,1.72,0.0962,0.589,1,1.37,0.77,0.933,0.583,0.621,0.754,0.108,2.72
CGTCCAAGGTCAAGGTCAGTGCAAGAGACTCGAA,3.72,4.78,-0.258,-0.287,3.45,5.43,2.22,5.21,1.13,5.62,5.45,6.95,7.95,3.52,6.56,4.21,3.91,3.18
TCGTATAGGTAAACAGGTGAAAGTCCGTAAGTTA,2.73,2.33,0.663,0.619,1.46,0.831,0.735,1.22,1.47,0.797,1.14,0.368,0.358,1.41,0.637,0.794,0.786,0.302
ATACTAAGGTGATCGTGAGGTCGTTGATACTAAC,1.4,1.73,0.74,1.39,1.65,3.74,1.93,2.88,0.716,1.77,1.76,2.89,1.27,1.35,2.06,3.7,3.46,3.43
CCTTACGGGTCACGGACAGGTTATAGCATTTGGA,3.87,4.87,1.03,2.15,5.94,4.82,0.261,6.3,2.04,4.37,3.42,6.84,5.39,1.99,6.76,3.59,0.532,1.16
CCTAGCAGGCCAATCTGCGTCACTCAAGGCTTGA,1.32,-0.303,-1.31,-0.968,-0.505,-0.683,-0.513,-0.426,-0.164,0.0378,-0.405,-0.524,-0.155,0.164,-0.602,-0.51,-0.515,-0.294
CGAAGTAGGTCAGAACAGGACAGTGAAGGATGAT,7.52,7.53,0.926,0.783,1.04,0.897,-0.0169,0.781,0.475,2.75,2.04,2.23,3.23,0.286,1.37,3.52,0.146,0.1
CTCGAAAGGCCGGTTGAGGTGAGTATACGGATAA,-0.491,-0.359,-0.611,-0.528,-1.35,-0.133,-0.38,1.91,-1.14,0.703,0.451,0.273,0.383,-0.239,-0.037,3.54,0.438,-0.821
CCGAGTAGGTTATGGGGCATCCAGGCAACGGTGA,2.41,3.47,0.134,-0.392,0.993,-0.0112,-0.414,0.287,0.0576,0.965,0.911,0.651,0.586,-0.816,0.858,0.523,0.159,-0.188
TCTAGCAGGCCAGAAGGTCACTCAAGAGGTACGG,1.1,0.932,-0.221,-1.25,2.43,2.79,-0.00251,3.63,-0.201,3.28,3.87,3.95,3.46,0.459,3.15,2.28,0.225,1
